# NS1 inh – influenza NS1 inhibition; Potency, µM (highest dose often 46.1 µM); 270,000 compounds, 0.4% hits; AID 2326; further: actives are rising curves; nearly all actives have a fitted effect of over 50% in size
#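 S. cerevisiae expressing influenza A NS1, grown in glucose, washed, then diluted 1:100 into pH 6.0 -URA galactose medium with 23 nl compound. Growth recovery read as OD600; NS1-free strain serves as control.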
# SARS PLP yeast – blocks SARS-CoV papain-like protease in a yeast assay; S. cerevisiae expressing SARS-CoV PLpro, growth rescue; Potency, µM (series often up to 32.9 µM), most hits filed as activators; 330,000 compounds, 0.19% hits; AID 485353; further: nearly all actives have a fitted effect of over 55% in size
# Cycloheximide cs – affects cycloheximide protein synthesis inhibition readout, counter-screen; cell reporter, cycloheximide protein synthesis inhibition counterscreen; max response, %; 300,000 compounds, 12% hits; in the data active means max response mostly above about 13%, no sharp cut-off; inactive means mostly below about 14%; further: read at 38.3 µM for the half of the compounds with a filed dose
# Shiga toxin inh – blocks Shiga toxin action in Vero cells. 290,000 compounds, 9.2% hits. Vero cells, Shiga toxin protein synthesis inhibition reporter. AID 2315. inhibition, % at 38.7 µM; in the data active means inhibition mostly above about 28%, no sharp cut-off; inactive means mostly below about 43%
# Numbers stand for hits; n = inactive; u = inconclusive; x = not tested or not shown; + = active, no number. Shown are actives, neighbours in structure and some others; about 12% of the full set was active somewhere. Unless noted, the call rests on the fitted dose curve.
SMILES,NS1 inh,SARS PLP yeast,Cycloheximide cs,Shiga toxin inh
CC(C)(C)CC(=O)Nc1nn[nH]n1,n,n,n,n
O=C(NCc1nc2ccccc2[nH]1)c1cccs1,n,n,23.1,n
Nc1cc(=O)[nH]c(SCC(=O)Nc2cccc(S(=O)(=O)N3CCCCCC3)c2)n1,x,n,x,x
O=C1c2ccccc2NC2(CCCC2)N1N=C1CCCC1,n,n,29.4,74.1
CCOc1ccc(-c2nc3ccccc3c(=O)o2)cc1,n,n,15,n
O=C(Nc1ccc2nc(C3CC3)n(Cc3ccc(F)cc3)c(=O)c2c1)c1ccco1,n,n,n,n
COc1cccc(C(=O)Nc2ccc(C)cc2)c1,n,n,30,88
O=C(NCCCN1CCOCC1)c1sc2cc(Cl)ccc2c1Cl,x,n,n,n
CCc1ccc(C(=O)COC(=O)C2CCN(c3ccc(C(F)(F)F)cn3)CC2)cc1,x,n,x,x
O=C(NCc1ccco1)c1sc2cc(F)ccc2c1Cl,n,n,39,86
CCOC(=O)c1c(NC(=O)c2ccn(CC)n2)sc2c1CCC2,n,n,n,n
O=C(c1cc2ccccc2c(=O)o1)N1CCCCCC1,n,n,71,141
O=C(Cc1cccc2ccccc12)Nc1c(F)cccc1F,n,n,18.1,58.3
CN(C)CCNC(NC(=O)c1cccs1)C(Cl)(Cl)Cl (stereo not given),n,n,n,n
O=C(CCc1ccccc1)NCc1ccccc1,x,n,n,n
C/C(=N\NC(=O)c1cccs1)C(C)(C)C,n,n,71,57
COC(=O)c1sccc1NC(=O)Nc1ccc(C)cc1,n,n,45,87
O=C(CSCc1ccccc1)Nc1cc([N+](=O)[O-])ccc1F,x,n,n,n
CCc1ccc(NC(=O)c2cccnc2)cc1,n,n,32,73
Cc1cccc2cc3c(nc12)SC(=NCC1CCCO1)N(Cc1ccco1)C3 (stereo not given),n,n,19.9,n
Cc1cc(C)c(NS(=O)(=O)c2ccc3c(c2)NC(=O)CCS3)c(C)c1,n,n,n,n
Cc1sc2ncn(CC(=O)NCCCOC(C)C)c(=O)c2c1S(=O)(=O)N1CCN(c2ncccn2)CC1,x,n,n,n
COC(=O)c1ccc(OC)cc1OCC(=O)N1CCN(c2ccc(F)cc2)CC1,n,n,n,n
COc1ccc(C(=O)NCc2cccnc2)cc1OC,n,n,n,n
Oc1ccccc1CNc1ccc2c(c1)OCCO2,n,n,40.6,66.8
SMILES,NS1 inh,SARS PLP yeast,Cycloheximide cs,Shiga toxin inh
O=c1c2c(nc3cc(-c4ccc(F)cc4)[nH]n13)CCCC2,n,n,39.4,73.9
CCN(CC)S(=O)(=O)c1ccc(OC)c(NC(=O)c2ccc(-n3cncn3)c([N+](=O)[O-])c2)c1,x,n,x,x
CCOc1ccc(C(=O)NCc2ccccc2OC)cc1,u,n,n,+
Cc1ccn(CCC(=O)Nc2ccc3c(c2)OCO3)n1,n,u,24.4,72.6
Cc1cnc(C(=O)Nc2ccc(F)c(F)c2)cn1,n,n,20.7,55.4
COc1ccc(C(=O)CCS(=O)(=O)c2ccc(C)cc2)cc1,n,n,n,n
COc1cccc2cc(C(=O)c3ccc([N+](=O)[O-])cc3)oc12,u,n,22.6,n
COc1ccccc1/C=C/C(=O)OCC(=O)NC(=O)NC1CCCC1,x,n,x,x
O=C(Nc1ccc(C2=CN(Cc3ccccc3)CCC2=O)cc1)OCc1ccccc1,x,n,x,x
COc1ccc(-c2c(-c3ccc(C#N)cc3)oc(=O)c3cc(OC)c(OC)cc23)cc1,x,n,x,x
O=C(CSCc1ccc(Cl)cc1)Nc1ccc(S(=O)(=O)N2CCOCC2)cc1,n,n,n,n
CCn1ncc(/C=C/C(=O)C2CC2)c1C,n,n,n,+
Cc1ccccc1CC(=O)N1CCCC(CCC(=O)N2CCN(c3ccccn3)CC2)C1 (stereo not given),n,n,n,n
Cc1ccc(S(=O)(=O)/C(=C/Cl)NC(=O)c2ccccc2)cc1,n,n,14.9,n
Cc1ccc(C)c(NC(=O)Cn2nc(C)c3ccccc3c2=O)c1,n,n,n,n
Oc1ccc(Br)cc1-c1ccn[nH]1,n,n,n,42
COc1ccc(C/C(C)=N\NC(=O)c2c[nH]c3ccccc23)cc1OC,n,n,29,71
CCSc1ccc(NC(=O)c2cccnc2)cc1,n,n,34,n
CCCC(=O)n1nc(-c2ccc(C)cc2)nc1NCc1ccco1,n,n,32,76
O=C(CSc1cnc2ccccc2n1)c1ccc(F)cc1,n,u,60,65
O=C(Nc1nc2c(F)cccc2s1)c1ccc([N+](=O)[O-])o1,n,n,11,n
Nc1oc2ccccc2c(=O)c1-c1ccc2c(c1)OCO2,n,n,41.0,72.0
CSc1ccc(S(=O)(=O)N2CCC(C(=O)NCc3cccnc3)CC2)cc1,n,n,n,n
O=C(NCCCN1CCOCC1)c1sc2cc(F)ccc2c1Cl,n,n,38,42
COC(=O)c1ccc(COc2ccccc2/C=N/Nc2cccc(C(=O)O)c2)cc1,x,n,55,80
SMILES,NS1 inh,SARS PLP yeast,Cycloheximide cs,Shiga toxin inh
Cc1ccc(CNC(=O)COC(=O)c2cccc(S(=O)(=O)N3CCCCC3)c2)cc1,x,n,x,x
CCCCn1c(=O)[nH]c(=O)c2c(C(=O)OCC)cc(-c3cccs3)nc21,n,n,n,n
COc1cc(CNCc2cccs2)ccc1OCc1ccccc1,n,n,25.8,n
O=C(/C=C/c1ccc(O)cc1)c1ccc(NC2=C(N3CCCCC3)C(=O)c3ccccc3C2=O)cc1,n,n,59,160
O=C(CSc1ccccn1)NCc1ccc2c(c1)OCO2,n,n,12,n
Nc1ncnc2c1ncn2[C@@H]1O[C@H](CNCc2ccccc2OCC(=O)N2CCCCC2)[C@@H](O)[C@H]1O,x,n,x,x
O=c1c2ccccc2nnn1-c1ccc(Br)cc1,n,n,44,97
O=C(NCCc1ccccc1)c1cccs1,n,n,29.0,n
Cn1c(NC(=S)Nc2ccccc2)nc2ccccc21,n,8.9µM,47,65
Cc1cc(C(=O)OCC(=O)NC(=O)c2cccn2C)c2ccccc2n1,n,n,n,n
CCOC(=O)/C(C#N)=C/c1cc(C)n(-c2ccc(C)cc2)c1C,n,n,18,n
CCOc1ccc(NC(=O)c2ccc(Cl)c(NC(=O)c3ccco3)c2)cc1,n,n,n,n
COc1ccc(OC)c(-c2csc(N(Cc3ccco3)C(=O)c3cccs3)n2)c1,n,n,n,n
Nc1cccc(C(=O)N/N=C/c2ccsc2)c1,x,n,32.6,53.7
Cc1ccc(-c2ccc(C(=O)Nc3cccc(F)c3)o2)c2ccccc12,n,n,n,n
O=C(Cc1cccs1)NCc1ccc(F)cc1,n,n,22.5,n
COc1ccccc1CNC(=O)[C@@H](NC(=O)C1CCN(C(=O)[C@@H]2CCCN2C(=O)OC(C)(C)C)CC1)C(C)C,n,n,n,n
COc1ccc(C(=O)Nc2nnc(SCC(=O)Nc3ccc(NC(C)=O)cc3)s2)c(OC)c1,n,n,48,119
Cc1ccc(-n2nc3c(c2NC(=O)c2ccc(F)c(F)c2)CS(=O)(=O)C3)cc1,n,n,n,n
COCc1ccc(C(=O)N2CCCC(N3CCN(c4ccc(F)cc4)CC3)C2)o1 (stereo not given),n,n,n,n
CCCn1c(=O)c(C(=O)Nc2ccccc2)c(O)c2ccccc21,n,n,n,n

# Screening data: PubChem, National Center for Advancing Translational Sciences (NCATS)
